{
  "source": "PubChem BioAssay (NCI)",
  "note": "This is part of a sample that, as a whole, favours compounds with a hit. Of some 83,000 tested, about 20% had one in any assay.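 Activity criterion: percent growth below 10, measured after cells in 96-well plates were exposed to a single compound concentration for 48 hours.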 Calls of active or inactive are those of the source.",
  "data": [
    {"test_system": "OVCAR-5 ovarian", "test": "NCI-60 one-dose screen, 48 h (100 = growth as untreated, 0 = no growth, -100 = all killed)", "details": "10 µM unless noted", "description": "Growth inhibition of the OVCAR-5 human tumor cell line is measured as a screen for anti-cancer activity. Cells are grown in 96 well plates and exposed to the test compound for 48 hours. Compounds are tested at a single concentration, which is 10^-5 M for most compounds. The reported endpoint is percent growth (GI% or GIPRCNT), where numbers from 0 - 100% represent growth inhibition, and numbers from -100% - 0 represent cell death. For example, a value of 40 represents 60% growth inhibition. A value of 0 means no net growth occurred over the course of the experiment. A value of -40 indicates 40% of cells at the beginning of the experiment died by the end of the experiment. A value of -100 means all cells are dead at the end of the experiment.\nNCI-60 Human Tumor Cell Lines Screen was performed using the standard one-dose NCI protocol, which is described in more detail at https://dtp.cancer.gov/discovery_development/nci-60/default.htm.\nCompounds with GIPRCNT values below 10 were considered active. Activity score was based on GIPRCNT using the following formula: […]\nScore is 0 for GIPRCNT values of 100 or above, 50 for GIPRCNT values of 0, and 100 for GIPRCNT values of -100.", "values": [
      {"smiles": "CCn1c(SCC(=O)N/N=C(\\C)c2ccc(Cl)cc2)nc2c1c(=O)n(C)c(=O)n2C", "growth": "99% (inactive)"},
      {"smiles": "COc1ccc(C(=O)Nc2cccc(-c3cc(=O)c4c(OC)c(OC)c(OC)cc4o3)c2)cc1", "growth": "95.6% (inactive)"},
      {"smiles": "COc1cc(/C=C/C(=O)c2ccc(F)cc2)ccc1OCCCCOc1ccc(/C=C/C(=O)c2c(C)nc3ccccc3c2C)cc1OC", "growth": "108% (inactive)"},
      {"smiles": "O=C(Nc1cccc(Cl)c1)Nc1cccc(Cn2c(=O)[nH]c3ccc(Oc4ncccn4)cc3c2=O)c1", "growth": "81.7% (inactive)"},
      {"smiles": "COc1cc2c(c(OC)c1OC)CCC(c1cccc(C(=O)Nc3cccc(Cl)c3)c1)O2", "note": "(stereo not given)", "growth": "75.3% (inactive)"},
      {"smiles": "Fc1cc2c(cc1Cl)N(c1ncnc3ccc(-c4ccc5n[nH]nc5c4)cc13)CC2", "growth": "76.5% (inactive)"},
      {"smiles": "O=C(N/N=C/c1ccc(Cl)cc1)c1[nH]c2ccc(Cl)cc2c1-c1ccccc1", "growth": "51.5% (inactive)"},
      {"smiles": "Nc1cc(C(=O)NC[C@H]2CN(c3ccc(N4CCC(C(=O)O)CC4)cc3)C(=O)O2)ccc1Cl", "growth": "96.1% (inactive)"},
      {"smiles": "O=C1NC(=O)C(Cc2ccc(OCc3ccc(-c4ccc(Cl)cc4Cl)cc3)cc2)S1", "note": "(stereo not given)", "growth": "80.6% (inactive)"},
      {"smiles": "COc1cc2cc(NCc3cccc(Cl)c3)nc(C)c2cc1OC", "growth": "43.7% (inactive)"},
      {"smiles": "NC(=O)C(=O)c1ccccc1NC=O", "growth": "102% (inactive)"},
      {"smiles": "N#Cc1nc(-c2ccc(F)cc2)oc1S(=O)(=O)N1CCOCC1", "growth": "101% (inactive)"},
      {"smiles": "O=S(=O)(NCCCNc1nccc(-c2c(-c3ccc(F)c(O)c3)nc3sccn23)n1)c1ccccc1", "growth": "113% (inactive)"},
      {"smiles": "CCC(C)N(CCNc1cc(OC)cc2cccnc12)CC(C)C", "note": "(stereo not given)", "growth": "99.6% (inactive)"},
      {"smiles": "COc1ccc2c(c1)N(CCO)C1=C(C(=O)OC1)C2c1cccc(F)c1", "note": "(stereo not given)", "growth": "44.6% (inactive)"},
      {"smiles": "C=C1CC[C@@H]2[C@](C)(COC(C)=O)[C@H](OC(C)=O)CC[C@@]2(C)[C@@H]1CC(Nc1ccc(S(=O)(=O)Nc2ncccn2)cc1)C1=CCOC1=O", "note": "(stereo not given in full)", "growth": "-1.98% (active)"},
      {"smiles": "COc1ccccc1NC(=O)N=Nc1c(O)[nH]c2ccccc12", "growth": "86.7% (inactive)"},
      {"smiles": "Cn1ccnc1C(=O)/C=C/c1ccc(CC(=O)Nc2cc(C(F)(F)F)cc(C(F)(F)F)c2)cc1", "growth": "83.8% (inactive)"},
      {"smiles": "Cc1cn(-c2cc(NC(=O)c3cncc(C#Cc4cnc(N)c5ncccc45)c3)cc(C(F)(F)F)c2)cn1", "growth": "60.3% (inactive)"},
      {"smiles": "CCN(CC)CCn1c2ccc(OC)cc2c2sc3cc(OC)ccc3c(=O)c21", "growth": "37.1% (inactive)"},
      {"smiles": "CCOC(=O)c1ccc(NC(=O)c2nc(-c3cc(OC)c(OC)c(OC)c3)n(-c3ccc(Cl)cc3)n2)cc1", "growth": "101% (inactive)"},
      {"smiles": "CSc1nc(N)c(NS(=O)(=O)c2ccc(C(C)=O)cc2)c(=O)[nH]1", "growth": "104% (inactive)"},
      {"smiles": "O=C(Nc1cccc(-c2ccc(Cl)c(C(F)(F)F)c2)c1)C1CCN(Cc2cccc3cccnc23)CC1", "growth": "70.2% (inactive)"},
      {"smiles": "CC(C)c1ccc(C(=O)Nc2nc3ccc(O)c(CN(C)C)c3s2)cc1", "growth": "70.1% (inactive)"},
      {"smiles": "C#CCOC(=O)/C=C/c1cn(-c2ccccc2)nc1-c1ccc(OC)cc1", "growth": "91% (inactive)"},
      {"smiles": "C=C1C(=O)O[C@H]2[C@H]1CC/C(Cn1cc(-c3ccccc3)nn1)=C\\CC[C@@]1(C)O[C@@H]21", "growth": "-2.95% (active)"},
      {"smiles": "COc1ccc(CN2c3ccccc3Sc3ccccc32)cc1F", "growth": "43.1% (inactive)"},
      {"smiles": "COc1ccc(C(=O)C/C(=C\\c2ccc(Cl)cc2)C(=O)NCc2ccccc2)cc1", "growth": "99.5% (inactive)"},
      {"smiles": "COc1ccc(NC2=C(I)C(=O)c3ncccc3C2=O)cc1", "growth": "-62.8% (active)"},
      {"smiles": "O=C(O)c1ccc(-n2cc(/C=N/Nc3ccccc3)c(-c3ccc(F)cc3F)n2)cc1", "growth": "57.6% (inactive)"},
      {"smiles": "COC(=O)/C=C1/SC(=Nc2cccc(OC)c2)N(CCc2c[nH]c3ccc(O)cc23)C1=O", "growth": "83.3% (inactive)"},
      {"smiles": "N#Cc1ccc(O)c(C2=NCC(c3cccc(Oc4ccccc4)c3)O2)c1", "note": "(stereo not given)", "growth": "55.5% (inactive)"},
      {"smiles": "O=S(=O)(Nc1ccc(F)cc1F)c1ccc(-c2cnc(C3CC3)o2)cc1", "growth": "51.8% (inactive)"},
      {"smiles": "N#Cc1ccc(O)c(C2=NCC(c3ccccc3)O2)c1", "note": "(stereo not given)", "growth": "84% (inactive)"},
      {"smiles": "O=C(Nc1nc2ccccc2s1)c1ccc(F)cc1", "growth": "101% (inactive)"},
      {"smiles": "CN1CCN(c2cc(Nc3cc(C4CC4)[nH]n3)nc(Nc3ccc(CC(=O)NCc4cccc(F)c4)cc3)n2)CC1", "growth": "11% (inactive)"},
      {"smiles": "Nc1nc(N)c(-c2ccc(Cl)c(Cl)c2)c(CBr)n1", "growth": "55.3% (inactive)"},
      {"smiles": "CCc1ccccc1-n1c(-c2ccc(OC)cc2)cc(-c2ccc(OC)cc2)c(C#N)c1=O", "growth": "92.7% (inactive)"},
      {"smiles": "O=C(COc1ccc(-c2nc3cc(Cl)c(Cl)cc3[nH]2)cc1)N=Nc1c(O)[nH]c2ccc(Cl)cc12", "growth": "95.6% (inactive)"},
      {"smiles": "O=C(/C=C/c1cccc(Cl)c1)c1ccc(Nc2nc(Nc3ccc(F)cc3)nc(Nc3ccc(Cl)cc3)n2)cc1", "growth": "98% (inactive)"}
    ]}
  ]
}
